Experimental data taken from PubChem BioAssay AID504389 (National Center for Advancing Translational Sciences (NCATS), 2011).
Inconclusive results are not listed. The call rests on the fitted dose curve; in most records, active means well fitted curve in the direction sought with a large enough effect; inconclusive means small, poorly fitted or top-dose-only effect, or effect the other way, or another doubt; inactive means no such curve, though single readings can be large or run the other way.

These compounds were tested against Thyrotropin receptor (Homo sapiens) (UniProt P16473) (assay: qHTS Assay for Antagonists of the Thyroid Stimulating Hormone Receptor: SAR for Probe). Conditions: HEK293-TSHR, TSH-stimulated cAMP HTRF, 2 h; series mostly up to 57.5 µM; activity change, negative = inhibition: at the top concentration.
Sequence of Thyrotropin receptor (Homo sapiens) (P16473 whole entry, looked up): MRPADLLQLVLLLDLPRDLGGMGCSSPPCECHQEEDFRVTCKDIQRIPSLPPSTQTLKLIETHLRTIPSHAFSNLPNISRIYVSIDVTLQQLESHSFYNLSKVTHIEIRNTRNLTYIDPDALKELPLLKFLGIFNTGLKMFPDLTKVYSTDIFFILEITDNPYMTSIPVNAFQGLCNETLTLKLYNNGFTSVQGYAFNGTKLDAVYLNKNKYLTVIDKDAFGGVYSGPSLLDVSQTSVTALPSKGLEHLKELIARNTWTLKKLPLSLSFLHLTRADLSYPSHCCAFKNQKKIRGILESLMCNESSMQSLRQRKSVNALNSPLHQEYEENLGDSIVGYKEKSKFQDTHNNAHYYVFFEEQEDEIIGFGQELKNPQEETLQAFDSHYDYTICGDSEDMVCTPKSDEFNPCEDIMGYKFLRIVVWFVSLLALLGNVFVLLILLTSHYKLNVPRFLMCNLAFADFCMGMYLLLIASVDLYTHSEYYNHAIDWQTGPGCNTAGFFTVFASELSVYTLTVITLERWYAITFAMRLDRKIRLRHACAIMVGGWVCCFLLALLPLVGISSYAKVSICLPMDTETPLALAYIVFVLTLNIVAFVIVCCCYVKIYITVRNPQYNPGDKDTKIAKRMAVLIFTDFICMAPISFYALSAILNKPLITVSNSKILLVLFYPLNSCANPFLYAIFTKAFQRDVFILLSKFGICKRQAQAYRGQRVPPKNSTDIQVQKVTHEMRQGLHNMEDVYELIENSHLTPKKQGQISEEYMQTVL
Description: TSH is an alpha/beta heterodimeric glycoprotein hormone secreted from the anterior pituitary gland which belongs to the glycoprotein hormone family. The actions of TSH are mediated by a seven-transmembrane receptor, which upon TSH binding couples preferentially to the G-alpha (s) protein (Gs), resulting in activation of adenylate cyclase and increase in cyclic adenosine 3', 5' monophosphate (cAMP). The TSH receptor (THSR) is mainly expressed in thyroid follicular cells and regulates their growth and function. This cell based assay was conducted on a TSHR transfected HEK 293 cell line, measuring cAMP stimulation using antibody-based Homogeneous Time Resolved Fluorescence (HTRF). Our goal is to identify small molecules that will inhibit (antagonize) the thyroid-stimulating hormone receptor (TSHR), a member of the 7 transmembrane-spanning receptor (7TMR) family of cell surface receptors. TSHR-mediated hyperthyroidism is important in thyroid pathology. The development of small molecule antagonists of TSHR may lead to therapeutic approaches for TSHR-mediated hyperthyroidism caused by constitutively activating mutations or stimulating auto-antibodies associated with Graves' disease. Graves' disease is the leading cause of hyperthyroidism and is caused by autoantibodies that stimulate TSHR (TsAbs) causing thyroid growth and unregulated overproduction of thyroid hormones and existing treatments have liabilities (agranulocytosis). In addition, TSHRs are known to be expressed in multiple extrathyroidal tissues including bone, brain, kidney, testis, fat and cells of the immune system but the role of the TSHR in these tissues is not clear. Therefore, TSHR antagonists/inverse agonists could be used as probes of extrathyroidal TSHR function. Finally, TSHR inverse agonists, which are a subclass of antagonists that inhibit agonist-independent (or basal or constitutive) TSHR signaling, could be used to inhibit TSH-independent signaling in patients with recurrent or metastatic thyroid cancer who are receiving thyroid hormone to suppress TSH. The present assay presents confirmation data for analogues of series of interest in the primary screening assay.
An anti cAMP antibody contains a fluorescent cryptate tag (excitation 337 nm; emission 620 nm) and the acceptor is cAMP-d2 (excitation 620 nm; emission 665 nm). When antibody and cAMP-d2 interact and are excited by a 337 nm light, a FRET occurs resulting in emission at 665 nm. The assay is competition between cAMP-d2 and cAMP (from the cell lysate). The homogeneous protocol allows for one step dispense after stimulation that is automation friendly. Step, Parameter, Value, Description 1, Cells, 3 uL, 2000 TSHR freshly harvested cells/well 1536 TC treated White solid bottom plate (Cells resuspended in 10 mM HEPES buffered HBSS and 70 uM RO 20-1724) 2, Compound, 23 nL, Libraries and controls 3, Compound, 1 uL, EC80 TSH (4 nM final) 4, Time, 2 hours, 37C 5, Reagent, 2 uL, cAMP antibody diluted 1:20 in lysis buffer 6, Time, 30 minutes, Room temperature 7, Detector, HTRF settings, Viewlux

Activity change, negative = inhibition, inactive:
COc1ccc(C2Nc3cccc(O)c3C(=O)N2Cc2ccco2)cc1COc1c(C)cc(NC(C)=O)cc1C (configuration not stated) -5.28%, COc1ccc(CN2C(=O)N(c3ccccc3)C(=O)C2c2ccccc2)cc1COc1ccc(NC(C)=O)cc1 (configuration not stated) 0.387%, COc1ccc(C2Nc3ccccc3C(=O)N2CCO)cc1COc1c(C)cc(NC(C)=O)cc1C (configuration not stated) -4.88%, COc1ccc(C2Nc3ccccc3C(=O)N2Cc2ccccc2OC)cc1COc1c(C)cc(NC(C)=O)cc1C (configuration not stated) -7.63%, COc1ccc(C2Nc3ccccc3C(=O)N2Cc2ccc(C(F)(F)F)o2)cc1COc1c(C)cccc1C (configuration not stated) -13%, COc1ccc(O)c(-c2nc3ccccc3c(=O)n2Cc2ccccc2)c1 2.81%, COc1ccc(C2Nc3ccccc3C(=O)N2Cc2ccccn2)cc1COc1c(C)cccc1C (configuration not stated) -8.52%
